# In paper PMC12136788:
# Substitutions are numbered along the chain they refer to. Over roughly 5,800 sequences, “enrichment r” has its median near 0.54; the highest 2% begin near 16. What follows is part of a selection rich in the highest values, with near analogues and random picks from the rest.
# B1: chr10:128104542:128104643:-|CDS|ENSG00000148773|msi1|total|mutant (ssRNA)
# RNA: GGGAGUUCUACAGUCCGACGAUCAAGUGAUGAGAAAAAUAUCAACACAUUUGUGGAAACUCCAGUGCAGAAACUGGACCUGCCCGGAAAUUUACCUGGCAGCAAGAGACAGCCACAGACUCCUAAGGAAAAGGCUGAGGCUCUCAACAGAGGAUUGAGCAUCA
# B2: chr4:138167974:138168075:-|3pUTR|ENSG00000151012|msi1|total|mutant (ssRNA)
# RNA: GGGAGUUCUACAGUCCGACGAUCCACAAAAUCUGCAUUGUCCAUGUGAGUAAAGUAAAAUAAUUCCUGUUAUUUUUUUCUGUCCGAAAUAAGUAUGGAGGAUAUGUUUUUAAAAAUUUAUGAGUUAAUUGAAAUAUCCAUAUACAACAGAGGAUUGAGCAUCA
# B3: chr5:38481646:38481747:-|CDS|ENSG00000113594|unk|total|mutant (ssRNA)
# RNA: GGGAGUUCUACAGUCCGACGAUCCAGACCUCAGGCCAAUGUAAAUACAUGGAAUUCCGUGUCUCCAGACUCUCCCCGAUCCACCGACAGCAACAGUGAGAUUGUCUCAUUUGGAAGUCCAUGCUCCAUUAAUUCCCGACAAUUCAACAGAGGAUUGAGCAUCA
# B4: chr13:69700593:69701701:-|three_prime_utr|ENSG00000150361|control|control|control (ssRNA)
# RNA: GGGAGUUCUACAGUCCGACGAUCUUGAAUGGCAAGAAUGAGAACUUCCAGAGAUGAAAACUCUUCAAGAACAAGGAUCUCUGUAGCGUUACCUACUGAUGUUGAAAGAGUUAGUAGAUCAAACAGAAUAGUAGGAAACAAGAACAACAGAGGAUUGAGCAUCA
# B5: ENSG00000198589:be:win_251|CDS|ENSG00000198589|bound_else_gene|NA|bound_elsewhere_windowed (ssRNA)
# RNA: GGGAGUUCUACAGUCCGACGAUCUCAUUAUCCAAGAAGGUGAGAGUAUUAACUGCAUGGUGGACCUACUGGAAAAAUGUGACAUUACGUGCCAAGCAGAAGUCUGGAGCAUGUUUACAGCCAUUCUGAAGAAAAGCAUACGGACAACAGAGGAUUGAGCAUCA
# B6: chr11:27368498:27368690:-|CDS|ENSG00000205213|msi1|FALSE|unique (ssRNA)
# RNA: GGGAGUUCUACAGUCCGACGAUCACCCCUUUGUUUGCCAUUUCCUACAGGUGAAACGCCAUCAUUAGGAUUCACUGUAACGUUAGUGCUAUUAAACUCACUAGCAUUUUUAUUAAUGGCCGUUAUCUACACUAAACUAUACUGCAACAGAGGAUUGAGCAUCA
# B7: chr7:123692404:123692516:-|CDS|ENSG00000106299|unk|FALSE|unique (ssRNA)
# RNA: GGGAGUUCUACAGUCCGACGAUCCCUGCCUUCUGAUGGGGACCAUCAGGUUCCAACUACUGCAGGAAACAAAGCAGCUCUUUUAGAUCAAAUUAGAGAGGGUGCUCAGCUAAAAAAAGUGGAGCAGAACAGUCGGCCAGUGUCCAACAGAGGAUUGAGCAUCA
# B8: chr5:139396562:139396955:-|CDS|ENSG00000170469|control|control|control (ssRNA)
# RNA: GGGAGUUCUACAGUCCGACGAUCAGGGGUCCACAAGGUGGGGGCUUGUAGCCUAGGGGAGGAGCUGGGUCUUUGUUGUCUGGUAGGCACCACCGCUUCCUUUGGGUAUUUAAUCCCUUCCUAUAUAAACAGCCCUGGUUACCCCAACAGAGGAUUGAGCAUCA
# B9: ENSG00000070961:be:win_6151|3pUTR|ENSG00000070961|bound_else_gene|NA|bound_elsewhere_windowed (ssRNA)
# RNA: GGGAGUUCUACAGUCCGACGAUCCAAUCACUUUUUCUCUUUUAUCCUCUAACCAAAAAAUUGUUUAAUUUUGCAUCCCAAAUGUUUUUAAUCUUUGUAUAUUUUUUAAAAAUCCUUUUCUCCUCAUCAUUGCCUUUUUUGUGGCAACAGAGGAUUGAGCAUCA
# B10: chr10:113908677:113908778:+|3pUTR|ENSG00000196865|unk|total|mutant (ssRNA)
# RNA: GGGAGUUCUACAGUCCGACGAUCAGCUAUGCUCCUUACUUACUUCUUUUAUUAUAAACAAAUUCCUUUGCUUUGGCUGAUACCCGCUGAGUCAUUGAUCAUCAUUGGUACCAUGAUAUUGUAAUCUAUGCUGCUAUUUGGCACCAACAGAGGAUUGAGCAUCA
# B11: chr10:92030311:92030412:+|3pUTR|ENSG00000095564|unk|FALSE|unique (ssRNA)
# RNA: GGGAGUUCUACAGUCCGACGAUCAUAUAAGAUUGAAACUGUAAAAUAUAUGCAACUGUGUGUUAUUUGUAGGAAAUGGUCACUAGAAAGAGCAAAAGAUUAUUCAGGUAUACAGGUUUUUUUUCAUUGUUUAGGAUUUUAACUCAACAGAGGAUUGAGCAUCA
# B12: chr8:94436494:94436868:-|CDS|ENSG00000265817|control|control|control (ssRNA)
# RNA: GGGAGUUCUACAGUCCGACGAUCAAUAGUAGAAAAGAAUAGAUGUUGGGAUAUCAUAGCAGUUAACUAUAAUGCAAUUGGAGUAGACCGCCCUCCUCGAACAGCACAGGGCCUACGCACCCUUUAUAAAAGGCUCAAAGAAUACAACAGAGGAUUGAGCAUCA
# B13: chr6:75256125:75256201:-|CDS_3pUTR|ENSG00000112697|msi1_unk|FALSE|overlapping (ssRNA)
# RNA: GGGAGUUCUACAGUCCGACGAUCUUUGGGGAUUGCUUACAUCGCUGUUGGAUCCAUCUCCUUCCUUCUGGGAGUUGUACUGCUAGUAAUUAAUCAUAAAUAUAGAAACAGUAGUAAUACAGCUGACAUUACCAUUUAAUUUUACAACAGAGGAUUGAGCAUCA
# B14: chr1:113764432:113764533:-|3pUTR|ENSG00000081019|msi1|FALSE|bound_elsewhere (ssRNA)
# RNA: GGGAGUUCUACAGUCCGACGAUCAAAAUAUUCUGAAAUAGGUUAAAUCUUAUAUAAAUAUUACUUUGUGCAAUAUUGUUGUGUAGUUAAAUGCAUAUUAGCAAAGUAUAGAGGUCACUGUGUAAACCGAUAGAAAAGUAACCACAACAGAGGAUUGAGCAUCA
# B15: chr1:113764432:113764533:-|3pUTR|ENSG00000081019|msi1|total|mutant (ssRNA)
# RNA: B14 RNA with U38C, A39C, U83C, A84C, U98C, A99C, U108C, A109C, U130C, A131C
# B16: chr6:75256125:75256201:-|CDS_3pUTR|ENSG00000112697|msi1_unk|total|mutant (ssRNA)
# RNA: B13 RNA with U83C, A84C, U102C, A103C, U111C, A112C
# B17: chr1:229632307:229632408:+|CDS|ENSG00000135763|unk|total|mutant (ssRNA)
# RNA: GGGAGUUCUACAGUCCGACGAUCAUUUUAUAAGAAAAAGCUUGAACUGAAGGAAGAUAUUGUUGAAAGGCUUUGGAUCUAUACCGAUAACAUUUUACACCGCAGAAAAUUGCAGAAUCUCCUCAAGAAUGGAAAGACCAUUAACAACAGAGGAUUGAGCAUCA
# B18: chr11:101473508:101473773:-|CDS|ENSG00000137672|control|control|control (ssRNA)
# RNA: GGGAGUUCUACAGUCCGACGAUCUCCUCAAAUAAUAUCUGAAGGUCUUUAUGCAAUUGCUGUAGUUUUAAGUUUCUCUAGGAUAGCUUAUAUUUUACCAGCAAAUGAAAGCUUUGGACCUCUGCAGAUAUCACUUGGAAGAACCAACAGAGGAUUGAGCAUCA
# B19: chr5:113019263:113019364:+|3pUTR|ENSG00000172795|msi1|FALSE|unique (ssRNA)
# RNA: GGGAGUUCUACAGUCCGACGAUCCUCAACUGUGAAUGAAAUUUAGAAAGAUAAUUCUUCAGCAGUUGGUUGAUUAGAUGGGUUAGUGCUUUUGGAAUAUAUAACAGUAGACUUGUAUUCUUUAUGCACUAUACAUAUGAUACGCAACAGAGGAUUGAGCAUCA
# B20: ENSG00000070961:be:win_6101|3pUTR|ENSG00000070961|bound_else_gene|NA|bound_elsewhere_windowed (ssRNA)
# RNA: GGGAGUUCUACAGUCCGACGAUCUAAAGAUCUUGGAUCCCAUUAUAUAGUAUGUAUAGCUGAAAUCUGUAAUUCAAUCACUUUUUCUCUUUUAUCCUCUAACCAAAAAAUUGUUUAAUUUUGCAUCCCAAAUGUUUUUAAUCUCAACAGAGGAUUGAGCAUCA
# Target: MSI1 full-length (mouse, UniProt Q61474 1-362)
# Assay: nsRBNS (natural sequence RNA bind-n-seq); RBNS binding buffer (assumed for nsRBNS): 25 mM Tris pH 7.5, 150 mM KCl, 3 mM MgCl2, 0.01% Triton X-100, 500 ug/ml BSA, 20 U/ml SUPERase-In, 4 C; UNK is unkempt and MSI1 is Musashi-1; names of the RNAs are library labels; protein concentration not given here; high values mean tight binding
# MSI1 full-length, sequence (Q61474 whole entry): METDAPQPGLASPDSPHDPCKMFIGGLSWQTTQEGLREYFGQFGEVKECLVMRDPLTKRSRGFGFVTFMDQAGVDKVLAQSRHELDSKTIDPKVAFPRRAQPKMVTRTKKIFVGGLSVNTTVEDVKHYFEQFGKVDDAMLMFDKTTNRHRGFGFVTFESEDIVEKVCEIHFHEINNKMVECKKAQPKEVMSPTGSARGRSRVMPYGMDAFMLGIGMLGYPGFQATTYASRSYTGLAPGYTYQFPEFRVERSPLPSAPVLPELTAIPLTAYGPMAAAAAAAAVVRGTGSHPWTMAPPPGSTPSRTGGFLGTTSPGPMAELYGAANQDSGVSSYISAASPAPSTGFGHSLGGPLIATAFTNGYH
row,Binder,binding signal [enrichment R]
1,B1,0.365
2,B2,0.651
3,B3,0.459
4,B4,4.13
5,B5,0.303
6,B6,1.09
7,B7,0.703
8,B8,1.74
9,B9,3.25
10,B10,3.24
11,B11,6.54
12,B12,28.2
13,B13,18.4
14,B14,51.3
15,B15,0.583
16,B16,0.387
17,B17,0.623
18,B18,1.39
19,B19,1.92
20,B20,30
